Screening results as filed in PubChem.
SMN2 splice up = increases expression of the SMN2 splice variant. Potency, µM (series often up to 46.1 µM), for inactives: at the top dose activity change, positive = activation, most hits filed as activators. AID 1458. 210,000 compounds, 2.8% hits. HEK293 SMN2-luciferase splicing reporter, luminescence, 30-36 h; also: % of control where 0% means no effect; nearly all actives have a fitted effect of over 55% in size
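qHTS luciferase splicing reporter: luminescence rises when SMN2 exon 7 is included in transfected HEK293 cells. Compound exposure lasted 30-36 h at 37C, with 4.5 mM final sodium butyrate as control, followed by a ONE-Glo read.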
KinaseGlo FLuc = Kinase-Glo luciferase inhibition (counter-screen) | Potency, µM (highest dose often 38.3 µM), for inactives: top-dose activity change, negative = inhibition, hits mostly inhibitors | AID 1379 | 200,000 compounds, 0.28% hits | Kinase-Glo luciferase, ATP luminescence, 8 min | Q27757; also: % is scaled to controls: 0 for no effect and ±100 for the full control effect; nearly all actives have a fitted effect of over 60% in size
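Luminescence was the read-out, taken after 8-minute incubation at ambient temperature. Luciferase turned over luciferin with 10 uM ATP in imidazole pH 7.2 buffer containing KCl, MgCl2, Tween 20 and BSA.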
ELG1 genotox = genotoxicity induction in ELG1-luciferase HEK293T cells; HEK293T ELG1-luciferase reporter, luminescence, 16 h; Potency, µM (series often up to 46 µM), inactives show at the highest dose activity change, positive = activation, actives largely listed as activators; 330,000 compounds, 1.3% hits; also: % of control where 0% means no effect; nearly all actives have a fitted effect of over 60% in size
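Cells (2,000/well) expressing the ELG1-luciferase fusion are dosed by pin tool and kept 16 hr at 37 °C, 5% CO2. Signal comes from ONE-Glo luciferase reagent after 30 min at room temperature.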
NPC1 promoter act = activators of NPC1 promoter; 320,000 compounds, 2.4% hits; Potency, µM (highest dose often 9.22 µM), inactives show top-dose activation, hits mostly activators; Huh7 NPC1 promoter luciferase reporter, 24 h; AID 485313; also: % of control where 0% means no effect; nearly all actives have a fitted effect of over 60% in size
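Stable NPC1-promoter luciferase Huh7 line; cpd (DMSO) 24 h, 37 °C, 5% CO2; Amplite luciferase reagent 10 min RT; luminescence readout. qHTS format.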
FLuc counter = counter-screen for miR-21 project: firefly luciferase inhibitors or activators | P08659 | purified FLuc, Km substrates, luminescence inhibition | 360,000 compounds, 6.9% hits | AID 588342 | Potency, µM (doses to about 57.5 µM), inactives show at the highest dose activity change, negative = inhibition, hits mostly inhibitors;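 also: plate controls were vehicle for no effect and reference inhibitor for full effect; nearly all actives have a fitted effect of over 55% in size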
Target sequence (P08659 whole entry, looked up): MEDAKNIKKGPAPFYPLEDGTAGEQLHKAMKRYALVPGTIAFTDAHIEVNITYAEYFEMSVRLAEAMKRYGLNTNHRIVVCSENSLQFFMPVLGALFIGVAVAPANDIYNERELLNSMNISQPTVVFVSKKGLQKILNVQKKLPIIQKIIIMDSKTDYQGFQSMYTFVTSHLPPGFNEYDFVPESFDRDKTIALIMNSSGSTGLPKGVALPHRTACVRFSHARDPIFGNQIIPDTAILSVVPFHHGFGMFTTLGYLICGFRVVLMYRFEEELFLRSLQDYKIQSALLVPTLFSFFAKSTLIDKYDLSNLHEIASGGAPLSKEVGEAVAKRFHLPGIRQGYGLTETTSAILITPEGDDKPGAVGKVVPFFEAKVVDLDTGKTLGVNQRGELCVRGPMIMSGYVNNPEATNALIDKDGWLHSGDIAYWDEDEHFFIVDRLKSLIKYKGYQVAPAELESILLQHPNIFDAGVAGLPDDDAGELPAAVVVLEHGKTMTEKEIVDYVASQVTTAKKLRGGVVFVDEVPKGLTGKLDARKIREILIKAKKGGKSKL
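Purified P. pyralis luciferase, 10 nM final, with Km-level 10 uM D-luciferin and 10 uM ATP in 50 mM Tris acetate pH 7.5, 10 mM Mg acetate, 0.01% Tween-20, 0.05% BSA; 6-point qHTS titration about 60 µM downward; luminescence read.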
Rab9 promoter act = activates the Rab9 promoter. Potency, µM (series often up to 9.22 µM), inactives show top-dose activation, negative = inhibition, hits mostly activators. 320,000 compounds, 2.8% hits. Huh7 Rab9 promoter-luciferase reporter, luminescence, 24 h; also: % of control where 0% means no effect; nearly all actives have a fitted effect of over 60% in size
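Steps: seed 1500 Huh7 Rab9-luc cells per well, rest 2 h at 37 °C; add compound in DMSO; incubate 24 h; add luciferase reagent, 10 min ambient; read luminescence.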
Active calls of the source: *; ? = inconclusive; . = no result given; [ ] = remark or other dose. Hits are enriched below; roughly 7.5% of the tested compounds scored in any of these assays. Calls follow the shape of the dose curve; as a rule, active = well fitted curve in the direction sought with a large enough effect; inconclusive = small, poorly fitted or top-dose-only effect, or another doubt; inactive = no such curve, though single readings can be large; an effect the other way counts as inactive or inconclusive. Potency is read from the fitted curve at half-maximal effect.

SMILES	SMN2 splice up	KinaseGlo FLuc	ELG1 genotox	NPC1 promoter act	FLuc counter	Rab9 promoter act
COC(=O)CCC(=O)COc1ccccc1C#N	-3%	5%	?	-1%	-12%	6%
CCOCCCn1c(=N)c(C(=O)NC2CCCCC2)cc2c(=O)n3ccccc3nc21	-14%	.	.	.	-9%	.
Cc1ccc(-n2nc(-c3ccccc3)cc2Nc2ccccc2N)cc1	-3%	-3%	-3%	1%	?	-1%
COc1ccccc1NC(=O)CSc1nnc(NC(=O)C2CC2)s1	.	.	3%	-2%	?	2%
O=c1[nH]c(/C=C\c2cccc(F)c2)nc(O)c1[N+](=O)[O-]	.	.	0%	-1%	-11%	-3%
O=[N+]([O-])c1cc(-c2ccc(C(=S)N3CCOCC3)o2)ccc1Cl	26%	1%	15%	-10%	15µM*	8%
COc1cccc(Oc2ccc(C(F)(F)F)cc2N)c1	-14%[1.84 µM]	-3%	?	5%	24µM*	7%
O=C(NCCc1ccccc1F)c1ccc2c(c1)OCCO2	.	.	?	0.025µM*	0.048µM*	0.0006µM*
CCOC(=O)c1c(C)[nH]c(C)c1S(=O)(=O)N(C)CC(=O)NCc1ccc(Cl)cc1	.	.	.	.	1%	.
C/C(=N\NC(=O)C1COc2ccccc2O1)c1ccccn1 (configuration not stated)	-76%	-2%	12µM*	-12%	-11%	-25%
COc1ccc(-n2c(=O)c3ccccc3n(CC(=O)NCCc3ccccc3)c2=O)c(OC)c1	-2%	.	.	.	-5%	.
CC1(C)Cc2nc3scc(NC(=O)c4ccccc4)c3cc2CO1	.	.	2%	-3%	11µM*	0%
O=C(/C=C/c1ccc(OCc2cccc(Cl)c2)cc1)N1CCOCC1	-24%	3%	-1%	1%	?	5%
COc1ccc2nc3oc(C(=O)NCc4ccccc4OC)cc3cc2c1	-1%	.	.	.	6%	.
CCC(=O)Oc1ccc(C(=O)Nc2ccc([N+](=O)[O-])cc2)cc1	14µM*	-1%	9%	2.8µM*	-11%	?
O=C(/C=C\N1CCOCC1)c1ccc(Br)cc1	.	.	?	?	15µM*	?
O=c1cc(-c2ccc3c(c2)OCCO3)oc2ccc(Cl)cc12	2.5µM*	-15%	2.9µM*	0.63µM*	0.38µM*	0.45µM*
COc1cccc(NC(=O)CN(C)C(=O)CNC(=O)c2sc3ccccc3c2Cl)c1	.	.	13%	19%	4.8µM*	25%
CCOc1ccc(N=c2scc(-c3ccc(OC)cc3)n2CCO)cc1	-97%	0%	11%	3%	1%	-7%
Nc1nc2ccccc2n1/N=C/c1ccc(-c2ccccc2)o1	27%	-3%	?	?	?	4µM*
COc1cccc(-c2oc3ccc(C)cc3c(=O)c2O)c1	10µM*	.	.	.	2.7µM*	.
CCOC(=O)c1c(C)[nH]c(C)c1S(=O)(=O)N1CCCC(C(=O)NCc2ccc(N(C)C)cc2)C1 (configuration not stated)	.	.	.	.	-1%	.
Cc1ccc(N=Nc2c(N)[nH]n3c(=O)cc(C)nc23)cc1	19%	-8%	-6%	2%	17µM*	0%
Fc1ccc(CSc2nc3ccccc3[nH]2)cc1	11µM*	-16%	?	2.8µM*	4.8µM*	1.4µM*
CC(=O)Nc1ccc2nc(-c3ccco3)[nH]c2c1	?	-21%	16%	23%	17µM*	?
CC1=N/C(=C/c2ccc([N+](=O)[O-])cc2)C(=O)N1c1ccc(Cl)cc1Cl	-51%	-5%	-19%	0%	-2%	0%
O=C(O)/C=C/C(=O)Nc1ccc(-n2nccc2C(F)(F)F)cc1	.	.	1%	-1%	17µM*	9%
COc1ccc(Cl)cc1NC(=O)c1noc2c1CCc1ccccc1-2	0%	.	.	.	-3%	.
